Data reported in PubChem BioAssay (NCATS).
Several values for one entry are separate records, joined by “and”; a condition that tells them apart may be missing. Equal values may be shown once. Results filed as inconclusive are left out. Activity calls are given as the source filed them. Calls come from the whole dose curve; as a rule, active = well fitted activation curve with a large enough effect; inconclusive = small, poorly fitted or top-dose-only effect; inactive = no such curve, though single readings can be large or run the other way.

Biological target: Cellular tumor antigen p53 (Homo sapiens) (UniProt P04637)
Experiment: Primary qHTS for small molecule compounds that upregulate eGFP-tagged delta133p53alpha (in N-terminal) cells. (AID 2060322); note: nearly all actives have a fitted effect of over 75% in size;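 for activation: cells pre-induced with doxycycline then dosed without doxycycline; series mostly up to about 56 µM; 0% = DMSO vehicle and 100% = reference activator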
Settings: NCI-H358 eGFP-delta133p53alpha fluorescence, 24 h; activation: active compounds read high
In short: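 NCI-H358 cells pre-induced 24 h with 10 ng/ml doxycycline for eGFP-delta133p53alpha, plated dox-free and exposed 24 h at 37C to titrated compounds. Fixed, Hoechst-stained; gated GFP peak intensity by laser scanning cytometry, normalized to DMSO (0%) and 57.5 uM 5-azacytidine (100%).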
Potency is the fitted concentration of half-maximal effect.

Cellular tumor antigen p53 (Homo sapiens), sequence (P04637 whole entry, looked up): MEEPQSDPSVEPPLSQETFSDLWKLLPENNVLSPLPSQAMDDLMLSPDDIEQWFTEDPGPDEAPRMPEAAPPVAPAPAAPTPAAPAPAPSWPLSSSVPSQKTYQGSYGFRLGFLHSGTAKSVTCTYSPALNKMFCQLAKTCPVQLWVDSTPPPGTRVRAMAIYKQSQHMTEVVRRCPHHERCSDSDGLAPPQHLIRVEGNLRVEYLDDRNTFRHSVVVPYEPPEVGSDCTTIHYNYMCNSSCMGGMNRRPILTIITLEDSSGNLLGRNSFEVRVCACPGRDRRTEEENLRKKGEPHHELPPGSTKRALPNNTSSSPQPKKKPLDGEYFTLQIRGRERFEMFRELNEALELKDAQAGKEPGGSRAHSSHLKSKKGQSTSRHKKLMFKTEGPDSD

Structure (SMILES) | activation | Potency
CCCC1=CC2=C(CO1)C(=O)C(C)(OC(=O)c1c(C)cc(OC)cc1O)C(O)C2 (stereo not given) | -24.4% (inactive) | 
CCCCCOC(=O)Nc1nc(=O)n(C2O[C@H](C)[C@@H](O)[C@H]2O)cc1F (stereo not given in full) | -11.7% (inactive) | 
C=CC(C)(O)CC/C=C(\C)C(=O)O[C@@H]1[C@@H](O)[C@H](OC(C)(C=C)CC/C=C(\C)C(=O)O[C@@H]2O[C@H](CO)[C@@H](O)[C@H](O)[C@H]2O)O[C@H](CO)[C@H]1OC(=O)/C(C)=C/CCC(C)(O)C=C (stereo not given in full) | -19.8% (inactive) | 
COC(C(=O)N1Cc2[nH]nc(NC(=O)c3ccc(N4CCN(C)CC4)cc3)c2C1)c1ccccc1 (stereo not given) |  | 23.9 µM (active)
O=C(O)Cc1cn([C@@H]2O[C@H](CO)[C@@H](O)[C@H](O)[C@H]2O[C@@H]2O[C@H](CO)[C@@H](O)[C@H](O)[C@H]2O)c2ccccc12 | 3.82% (inactive) | 
CC1(CCC(=O)O)C(=O)C=CC23CC4CC(OC4(C)C2O)C13 (stereo not given) | 6.87% (inactive) | 
CCC(C)C(=O)OC12C(OC(C)=O)C(C)C3(O)C(C=C(CO)CC4(O)C(=O)C(C)=CC43)C1C2(C)C (stereo not given) | -19.1% (inactive) | 
N#CC1C(=O)N=C(c2cc(Cl)ccc2O)C=C1c1cc(OCc2ccccc2)cc(OCc2ccccc2)c1 (stereo not given) | -17.7% (inactive) | 
Cc1cn2c(N)c(Cl)cc(C(=O)NCC3CCN(CC(C)C)CC3)c2n1 | -0.893% (inactive) | 
COC(=O)[C@]1(C)CCC[C@@]2(C)[C@@H]3CC[C@@H]4C[C@@]3(CC[C@@H]21)C[C@H]4C(=O)O | -17.6% (inactive) | 
CC1CCC2(C)CCC3(C)C(=CCC4C5(C)CCC(O)C(C)(C(=O)O)C5CCC43C)C2C1C (stereo not given) | 19.6% (inactive) | 
O=S(=O)(O)c1ccc(Nc2ncnc3c2ncn3[C@@H]2O[C@H](CO)[C@@H](O)[C@H]2O)cc1 | -3% (inactive) | 
CC(=O)OC1C(O)C2C(C)C3=CC(=O)OC3(O)CC2C2(C)CCCC(C)(CO)C12 (stereo not given) | 9.16% (inactive) | 
C=C(C(=O)O)[C@@H]1CC[C@@]2(C)CC[C@@H](O)C(=C)C2C1 (stereo not given in full) | 22.9% (inactive) | 
CC(=O)C12OC(C)(C)OC1CC1C3CCC4=CC(=O)C=CC4(C)C3(F)C(O)CC12C (stereo not given) | -9.67% (inactive) | 
C=CC(C)(O)CC/C=C(/C)C(=O)OC1C(OC2OCC(OC3OC(CO)C(O)C(O)C3O)C(OC3OCC(O)C(OC4OC(C)C(O)C(O)C4O)C3O)C2O)COC(OC(=O)C23CCC(C)(C)CC2C2=CCC4C5(C)CCC(OC6OC(CO)C(OC7OC(CO)C(O)C(OC8OCC(O)C(O)C8O)C7O)C(O)C6O)C(C)(C)C5CCC4(C)C2(C)CC3O)C1O (stereo not given) | -12.2% (inactive) | 
COC(=O)C[C@H]1C(C)(C)[C@H](OC(=O)c2ccccc2)C2CC3=C4CC(=O)O[C@@H](c5ccoc5)[C@]4(C)CCC3[C@@]1(C)C2=O (stereo not given in full) | -5.34% (inactive) | 
O=C(CCCCc1ccc2ccccc2c1)C(F)(F)F | 4.33% (inactive) | 
N#Cc1ccc(Nc2nc(-c3ccc(O)cc3O)cs2)cc1C(F)(F)F |  | 26.9 µM (active)
COC(=O)C1=COC(OC2OC(CO)C(O)C(O)C2O)C2C(C)C(OC(=O)/C=C/c3ccc(O)cc3)C(O)C12 (stereo not given) | -8.93% (inactive) | 

Structure (SMILES) | activation | Potency
Cc1ccc(S(=O)(=O)n2ccc(-c3c(-c4ccc(Cl)cc4)noc3C)n2)cc1 | -18.8% (inactive) | 
COc1cc(C2Oc3c(O)cc(CCCO)cc3C2CO)ccc1O[C@H]1O[C@H](C)[C@@H](O)[C@H](O)[C@@H]1O (stereo not given in full) | -19.1% (inactive) | 
C/C=C(/C)C(=O)O[C@@H]1C[C@@H](OC(=O)/C(C)=C\C)[C@@]2(C)C3C(=O)C=C(C)C2C3C1(C)C | -3.57% (inactive) | 
CN1c2ccccc2C(=O)N2CCC3c4ccccc4NC3C21 (stereo not given) |  | 1.66 µM (active)
C/C=C/C=C/C=C/C(=O)O[C@@H]1[C@@H](OC)C2=C(C(=O)N(C(C)C(=O)O)C2)[C@@]2(C)CCCC(C)(C)[C@H]12 (stereo not given in full) | -2.68% (inactive) | 
Cc1cnc(NC(=O)Nc2cc(Br)c(C)cc2OCC2CNCCO2)cn1 (stereo not given) | 11.6% (inactive) | 
CC1=CC23[C@H](C=C(C(=O)O)[C@@H]2COC(=O)[C@]3(O)CO)[C@@H]1C (stereo not given in full) | -6.87% (inactive) | 
N#CCc1ccc(O)cc1O[C@@H]1O[C@H](CO)[C@@H](O)[C@H](O)[C@H]1O | -11.6% (inactive) | 
Nc1ncnc2c1nc(Cl)n2C1OC2COP(=O)(O)OC2C1O (stereo not given) | -12.3% (inactive) | 
OC[C@H]1O[C@@H](O[C@H]2[C@H](OCc3ccccc3)O[C@H](CO[C@@H]3OC[C@@H](O)[C@H](O)[C@H]3O)[C@@H](O)[C@@H]2O)[C@H](O)[C@@H](O)[C@@H]1O | -15.2% (inactive) | 
CN(CC1(C)CCCO1)S(=O)(=O)c1ccc(Cl)c(S(N)(=O)=O)c1 (stereo not given) | -1.69% (inactive) | 
CC(=O)O[C@H]1C[C@H](OC(C)=O)[C@]2(C)[C@H](CC[C@@]34O[C@@H]3C3=C(C)C(=O)O[C@@H]3C[C@H]42)C1(C)C | 4.46% (inactive) | 
C[C@@H]1C(=O)O[C@H](C)[C@H]1CC(=O)[C@](C)(O)[C@H]1CC[C@@]2(O)C3=CC(=O)[C@@H]4C[C@@H](O)[C@@H](O)C[C@]4(C)C3CC[C@]12C (stereo not given in full) | -6.11% (inactive) | 
COCC1OC(OC(C)(C)C2CCC3(C)C=C(C4CCC5C4(C)CC(O)C4OC(C(C)(C)OC6OC(CO)C(O)C(O)C6NC(C)=O)CCC45C)CCC3O2)C(NC(C)=O)C(O)C1O (stereo not given) | -16.8% (inactive) | 
C[C@H](CCC(=O)O)[C@H]1CC[C@H]2[C@@H]3C[C@H](O)[C@@H]4C[C@H](O)CC[C@]4(C)[C@H]3CC[C@]12C | 1% (inactive) | 
C=CC1(C)CC2=CCC3C(C)(C(=O)O)CCCC3(C)C2CC1OC(C)=O (stereo not given) | -14.5% (inactive) | 
CCC(CC)(NC(=O)C(C)C)C(=O)N[C@@H](CCCN=C(N)N)C(=O)NC1(C(=O)NC(c2ccc(F)cc2)c2ccc(F)cc2)CCCC1 | -15.7% (inactive) | 
O=C(c1ccc(OC(F)F)c(C#Cc2ccccn2)c1)N1Cc2cccnc2C1 | 4.77% (inactive) | 
Cc1cccc(Nc2cc(Cl)nc(SCC(=O)O)n2)c1C | 23.4% (inactive) and 14.3% (inactive) | 
CC(C)/C=C1/NC(=O)C(C(C)C)n2c1nc1c(O)cccc1c2=O (stereo not given) | -14.5% (inactive) | 
